# Reference: PubChem BioAssay AID602248 (The Scripps Research Institute Molecular Screening Center, 2012)
# In all, about 360,000 compounds went through this assay and about 1,700 (0.47%) were called active. For the sample, actives were picked, then their nearest neighbours and some compounds at random. A number with no mark means an inactive call. No stated cut-off is given here; in the data, active means activation above about 15%; inactive means the rest.
# Test: counter-screen for M1 agonists: effect in parental CHO-K1 cells (AID 602248);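 further: untransfected CHO-K1 host cells lacking M1 receptor as counterscreen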
# Conditions: Fluo-8 calcium fluorescence, at 3 µM, active compounds read high, scaled to maximal ATP response, vehicle zero
row,SMILES,activation
1,COc1cc(NC(=O)Nc2ccc(C)cc2)cc([N+](=O)[O-])c1,15.6% (active)
2,Cc1c(NS(=O)(=O)c2cc(C(=O)NCCc3ccc(F)cc3)cc(Cl)c2Cl)c(=O)n(-c2ccccc2)n1C,-0.45%
3,COc1cc(OC)c(C(=S)N2CCCC2)cc1OC,-0.12%
4,Cc1scc(C(=O)NNC(=S)NCc2ccccc2)c1C,1.16%
5,COc1ccccc1N1CCN(C(=O)c2cn(-c3ccccc3)nc2-c2cccnc2)CC1,4.25%
6,Cc1nc(N)c(Br)c(C)c1Br,-0.78%
7,COc1ccc2c(c1)CCC/C2=N\OC(=O)c1ccccc1F,1.78%
8,COc1ccc(CNC(=O)COC(=O)c2ccc(C)c(S(=O)(=O)N3CCOCC3)c2)cc1OC,3.58%
9,O=C(c1ccc(=O)oc1)N1CCC(C(O)(c2ccccc2)c2ccccc2)CC1,0.08%
10,CN(C)c1ccc(CSc2ccccc2)cc1,-0.35%
11,CCc1nnc(NC(=O)CSc2nnnn2-c2cccc(C(C)=O)c2)s1,-0.49%
12,CS(=O)(=O)N(CC(=O)Nc1ccc(F)cc1F)c1cccc([N+](=O)[O-])c1,0.11%
13,COc1cc(C(=O)NCc2ccc(-n3cccc3)cc2)cc(OC)c1OC,7.89%
14,Cc1ccc2oc(=O)ccc2c1,0.97%
15,CCN1CCC(=NNC(=O)c2ccc(C)c([N+](=O)[O-])c2)CC1,0.82%
16,COc1ccc(NC2CCCN(C(=O)c3ccncc3)C2)cc1 (configuration not stated),0.4%
17,CC(=O)c1cccc(NC(=O)[C@@H](NC(N)=O)C(C)C)c1,-0.09%
18,CCOC(=O)C1(Cc2cccc(OC)c2)CCN(C(C)CC(C)(C)O)CC1 (configuration not stated),13.4%
19,O=C(CCCN=C1NS(=O)(=O)c2ccccc21)OCC(=O)c1ccc(F)c(F)c1,16.5% (active)

row,SMILES,activation
1,Oc1ccccc1N1CCN(c2ncnc3sc(-c4ccccc4)cc23)CC1,18.6% (active)
2,CCN(Cc1nc2ccccc2c(=O)[nH]1)Cc1cc(=O)oc2cc(C)c(C)cc12,2.83%
3,c1ccc2c(c1)OCC(CNc1ncnc3nc[nH]c13)O2 (configuration not stated),109% (active)
4,CCCCC(=O)NCc1ccc(F)cc1,-0.33%
5,CC/C(C)=N/Nc1nc2sc3c(c2c(=O)[nH]1)CC(C)(C)OC3,0.65%
6,CCOc1ccc(OCC)c(NC(=O)C2CCN(S(=O)(=O)c3c(C)noc3C)CC2)c1,-0.25%
7,Cn1c(Nc2ccc(F)cc2)nc2cc(-c3ccsc3)sc2c1=O,1.38%
8,O=C(COc1ccc(F)cc1Br)NCC1COc2ccccc2O1 (configuration not stated),0.07%
9,COC(=O)c1c(C)c(C)nc(N)c1C#N,0.12%
10,CN(Cc1cccnc1)C(=O)c1cc(COc2ccc3ncccc3c2)on1,17.9% (active)
11,CC(=O)Nc1ccc(S(=O)(=O)Oc2ccc(/C=N/N=C3/NC(=O)C(CC(=O)O)S3)cc2)cc1 (configuration not stated),0.03%
12,COc1ccc(Cl)cc1S(=O)(=O)N1CCC(O)(c2ccc(Cl)cc2)CC1,0.66%
13,COc1cccc(-c2ccc(C#N)c(SCC(=O)NCCc3ccc(Cl)cc3)n2)c1,-0.1%
14,COc1ccc(OCC(=O)OCC(=O)Nc2ccc(S(=O)(=O)N3CCCCC3)cc2)cc1,0.75%
15,NC(=O)c1ccsc1NC(=O)COC(=O)COc1ccc(C=O)cc1,16.2% (active)
16,Cc1ccc(S(=O)(=O)Nc2nc(CN3CCOCC3)nc3sc(C)c(C)c23)cc1,0.12%
17,O=C(O)/C=C/c1ccc(S(=O)(=O)N2CCCCCC2)cc1,-0.04%
18,O=C(NCc1ccccc1)C1CCCN(S(=O)(=O)c2cccs2)C1 (configuration not stated),0.58%
19,CSc1nc(C)nc2c1c(=O)n(C)c(=O)n2C,-0.23%

row,SMILES,activation
1,CCSc1nsc(NC(=O)Nc2cccc(C(C)=O)c2)n1,16.5% (active)
2,CC12CCC(=O)N1C(C(=O)Nc1ccc(F)c(F)c1F)CS2 (configuration not stated),1.59%
3,Cc1ccc(C(=O)OCC(=O)N2CCCCCC2)cc1S(=O)(=O)N1CCOCC1,0.59%
4,CSc1c(SCc2ccccc2)cnn(Cc2ccccc2)c1=O,18.2% (active)
5,COc1cc(OC)c(-n2cc(-c3ccc(Cl)cc3)[nH]c2=O)cc1Cl,25.2% (active)
6,Cc1ccc(S(=O)(=O)N2CCC3(CC2)OCCO3)c(C)c1,0.97%
7,COc1cccc(CNn2cn[nH]c2=S)c1OCc1ccccc1,1.05%
8,COc1cc(NC(=O)NCC2CCN(Cc3ccc(C)cc3)CC2)cc(OC)c1OC,1.36%
9,COc1ccc(OC)c(NC(=O)C2CCCN2S(=O)(=O)c2cccc3nsnc23)c1 (configuration not stated),0.61%
10,Cc1ccc(S(=O)(=O)N(Cc2cc3ccccc3[nH]c2=O)CC2CCCO2)cc1 (configuration not stated),5.14%
11,CN1CCN(C(=O)c2cnn(-c3ccccc3)c2NC(=O)c2ccc([N+](=O)[O-])cc2)CC1,0.79%
12,O=S1(=O)CC(N2CCN(CCO)CC2)CN1C1CCCC1 (configuration not stated),0.24%
13,O=C(CSc1ccc(-c2ccc(F)cc2)nn1)Nc1ccc2c(c1)OCCO2,6.26%
14,COc1ccc(CC(=O)NC(C)c2ccc(Cl)c(Cl)c2)cc1S(=O)(=O)N1CCOCC1 (configuration not stated),2.98%
15,Cc1ccc(NC(=O)C(C)c2cccc(C(=O)c3ccccc3)c2)cc1 (configuration not stated),3.5%
16,CCC(C(=O)Nc1ccc(C(C)C)cc1)c1ccccc1 (configuration not stated),21.5% (active)
17,O=C(c1c(Cl)cccc1Cl)N1CCN(c2cccc3[nH]ccc23)CC1,2.17%
18,O=C1CCC(=O)N(O)CCCCCNC(=O)CCC(=O)N(O)CCCCCNC(=O)CCC(=O)N(O)CCCCCN1,-0.15%
19,Cc1cccc(C(=O)N2CCc3c([nH]c4ccccc34)C2CC(C)C)n1 (configuration not stated),16.4% (active)
